ELG1 DNA repair = ELG1-dependent DNA repair inhibition | HEK293T ELG1-luciferase reporter, luminescence, 16 h; DNA damage induced by 5-fluorouridine | actives 2.3% (n = 330,000) | Potency, µM (top dose mostly 46.1 µM), for inactives: at the highest dose activity change, negative = inhibition, usual class: inhibitors | AID 504467; note: potency is the fitted concentration of half-maximal effect; nearly all actives have a fitted effect of over 55% in size
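Step one: seed 2,000 cells per well. Step two: pin-transfer compound or DMSO alongside 5-fluorouridine. Step three: incubate 16 hr, 37 °C, 5% CO2. Step four: add ONE-Glo, wait 30 min, read luminescence.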
HT1080-NT tox = kills 2HG-producing HT-1080-NT fibrosarcoma cells. HT-1080-NT fibrosarcoma viability, CellTiter-Glo ATP luminescence, 48 h. Potency, µM (highest dose often 46.1 µM), for inactives: at the top dose activity, negative = less viability, hits mostly cytotoxic. actives 1.6% (n = 360,000). AID 686970;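 note: NT is the 2HG producing partner of a matched IDH1 knockdown line; potency is the fitted concentration of half-maximal effect; 0% = DMSO-treated cells and -100% = media-only wells without cells; nearly all actives have a fitted effect of over 55% in size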
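Luminescent CellTiter-Glo readout after 48 hours of compound exposure at 37 degrees C defined viability of HT-1080-NT cells. Activity was normalized to DMSO wells and cell-free media wells; concentration-response curves were fitted and assigned curve classes.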
TDP1 cell CPT = growth inhibition of DT40 Tdp1-/-;hTDP1 cells with camptothecin (screen for TDP1 inhibitors); chicken DT40 Tdp1-/-;hTDP1 cells + 20 nM CPT, ATP luminescence, 48 h; Potency, µM (doses to about 46.2 µM), inactives show at the top dose activity change, negative = growth inhibition, hits mostly inhibitors; actives 12% (n = 420,000); AID 686979; note: potency is the fitted concentration of half-maximal effect; nearly all actives have a fitted effect of over 55% in size
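Chicken DT40 Tdp1-/- cells complemented with human TDP1, 400 cells/well, exposed to compounds plus 20 nM camptothecin for at least 48 h at 37 C; viability read as ATP content by CellTiter-Glo luminescence.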
HT1080 IDH1KD tx = kills HT-1080 cells with IDH1 knockdown; actives 2% (n = 360,000); Potency, µM (top dose mostly 46.1 µM), inactives show top-dose activity, negative = toxicity, usual class: cytotoxic; HT-1080 IDH1 knockdown viability, ATP luminescence, 48 h; AID 686971;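 note: potency is the fitted concentration of half-maximal effect; 0% = DMSO wells and -100% = cell-free medium wells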
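Viability of IDH1-knockdown HT-1080 fibrosarcoma cells was assessed by CellTiter-Glo after 48 h at 37 °C with titrated compound; concentration-effect curves were classified by fit quality and response size.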
IL-1B inflam inh = inhibitors of inflammasome signaling (IL-1 beta secretion); activity change, % at 57.5 µM; THP-1 LPS/ATP IL-1B secretion, AlphaLISA, 16 h; hits give low values; actives 4.7% (n = 360,000); in the data active = activity change below about -50%; inconclusive = mostly about -30% to -49%
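THP-1 cells pretreated 1 hr with compounds (up to 57.5 uM final), then stimulated with LPS (250 ng/mL final) plus ATP (1.25 mM final); secreted IL-1B measured by AlphaLISA after 16 hr, decreased signal indicating inhibition.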
DT40 TDP1 no CPT = qHTS for Inhibitors of human tyrosyl-DNA phosphodiesterase 1 (TDP1): qHTS in cells in absence of CPT. Potency, µM (series often up to 46.2 µM), without a hit: top-dose activity change, negative = growth inhibition, hits mostly inhibitors. DT40 Tdp1-/- hTDP1 cells, no CPT, ATP luminescence, 48 h. actives 15% (n = 420,000); note: potency is the fitted concentration of half-maximal effect; nearly all actives have a fitted effect of over 55% in size
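Growth kinetics read by CellTiter-Glo luminescence after ≥48 hr at 37 °C. Cells: DT40 Tdp1-/- stably carrying human TDP1, 400 per well, compound exposure in the absence of CPT (DMSO vehicle).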
* marks the source's active call; other numbers are inactive results; ? = inconclusive; . = no result shown; [ ] = dose if it differs, or a comment. Compounds with a hit are over-represented: about 19% of the library has one in this group of screens. Unless noted, calls come from the whole dose curve; as a rule, active = well fitted curve in the direction sought with a large enough effect; inconclusive = small, poorly fitted or top-dose-only effect, or another doubt; inactive = no such curve, though single readings can be large; an effect the other way counts as inactive or inconclusive. Unless noted, % is set by controls: 0 for no effect and ±100 for the full control effect.

SMILES	ELG1 DNA repair	HT1080-NT tox	TDP1 cell CPT	HT1080 IDH1KD tx	IL-1B inflam inh	DT40 TDP1 no CPT
COC(=O)c1ccc2c(=O)n(Cc3ccco3)c(SCC(=O)Nc3ccc(C)c(Cl)c3)nc2c1	?	-7%	10µM*	-6%	18	21µM*
Cn1c(=O)c2c(nc(NCc3ccc4c(c3)OCO4)n2Cc2ccccc2Cl)n(C)c1=O	-2%	0%	?	0%	19	?
CC1=CC2C(C)(C)CC(=O)C[C@]2(C)CC1COc1ccc2c(c1)CC(=O)C=C2 (stereo partly drawn)	.	.	-10%[9.04 µM]	.	.	-5%[9.04 µM]
CCC(C)Nc1nc2c(c(=O)n(C)c(=O)n2C)n1C (stereo not drawn)	-6%	0%	-14%	-2%	8	-9%
COc1ccc(NCC(=O)n2c(C)c(C)c3ccccc32)cc1OC	1%	-5%	-25%	1%	32	?
CCN1C(=NCc2cc(OC)c(OC)c(OC)c2)N[C@@H](c2ccccc2)C(C(=O)OC)=C1C	?	7%	?	3%	-13	-16%
CSCCC(NC=O)C(=O)NC(CC(C)C)C(=O)NC(Cc1ccccc1)C(=O)O (stereo not drawn)	.	.	-4%	.	.	-3%
O=C1Cc2cc(S(=O)(=O)N3CCCCC3)cc3c2N1CCC3	.	.	-1%	.	.	-16%
COCCNC(=S)N1CCc2cc(OC)c(OC)cc2C1COc1cc(C)cc(C)c1 (stereo not drawn)	?	-16%	26µM*	-24%	?	?
O=C(NCc1cccnc1)C1CCN(c2ccc(S(=O)(=O)N3CCOCC3)cc2Cl)CC1	16µM*	?	?	?	24	?
Cn1nc(C(C)(C)C)cc1NC(=O)C1(C)CCN1C(=O)C1(c2ccccc2)CC1 (stereo not drawn)	.	4%	?	-2%	0	?
O=C(C=Cc1ccco1)c1ccc2ccccc2c1	.	17%	?	?	-65*	?
Cc1ccc(C)c(S(=O)(=O)N2CCN(C(=O)c3cc(S(=O)(=O)NCc4ccccc4)ccc3C)CC2)c1	?	-1%	23µM*	-20%	?	?
CCc1cc(C(=O)N2CCCC(N3CCN(c4cccc(C(F)(F)F)c4)CC3)C2)n(C)n1 (stereo not drawn)	-21%	-9%	12µM*	-10%	-13	12µM*
CC(=O)N1c2ccc(S(=O)(=O)N3CCCC(C(=O)NCc4ccccc4)C3)cc2CC1C (stereo not drawn)	-11%	0%	-24%	7%	-5	?
Cc1ccc(C(c2c(C)n(C)n(-c3ccccc3)c2=O)c2c(C)n(C)n(-c3ccccc3)c2=O)s1	23µM*	-7%	-16%	-22%	25	?
Cc1cccc(C(=O)N2CCC(=O)N([C@H](COCc3ccccc3)Cc3ccccc3)CC2)c1	.	-1%	?	-15%	9	?
CC(C)(C)NS(=O)(=O)c1ccc(NC(=O)c2cc(-c3ccccc3)nc3ccccc23)cc1	23µM*	-3%	?	3%	-3	0%
CN(Cc1ccccc1)c1ccc(C(CC(N)=O)NC(=O)c2ccc(Br)cc2)cc1[N+](=O)[O-] (stereo not drawn)	?	?	?	?	24	?
Cc1ccccc1NC(=O)/C(C#N)=C/c1ccccc1C(F)(F)F	?	-4%	-22%	-3%	-72*	?
Fc1ccc(C2=NNC(=NCc3ccccc3)SC2)cc1F	?	-29%	-17%	-29%	?	?
O=c1ccsn1Cc1ccccc1	0%	?	0.29µM*	23µM*	-101*	0.65µM*
O=C(c1ccc(C#CC2(O)CCCCC2)cc1)N1CCN(C(c2ccccc2)c2ccccc2)CC1	2%	?	?	-15%[9.24 µM]	-58*	?
CCC1C(=O)NCCN1Cc1ccc2c(c1)CN(Cc1cc(OC)c3c(c1)OCO3)CCO2 (stereo not drawn)	.	.	-9%[9.04 µM]	.	.	?

Source: PubChem BioAssay (National Center for Advancing Translational Sciences (NCATS))
